FBPA coupling cs – coupling enzyme interference in Giardia aldolase counter-screen; activity change, negative = inhibition, % at 58.2 µM, hits read low; coupling enzyme system counterscreen, AmpLite Red fluorescence; 290,000 tested, 0.67% active; AID 2472; in the data active means activity change below about -30%
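Coupling enzymes only (glyceraldehyde-3-phosphate) + compound, at 57.5 uM final, 10 min RT; add substrate/coupling/AmpLite Red mix, 20 min RT; fluorescence ex 525/em 598 nm. Actives flag coupling-system interference.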
Tau fluor cs – counter-screen for tau fibril formation inhibitors; tau K18 P301L Alexa594 fluorescence, heparin fibrillization; Potency, µM (doses to about 57.7 µM); 280,000 tested, 0.93% active; AID 1463; further: nearly all actives have a fitted effect of over 55% in size
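Human K18 P301L tau (15 uM unlabeled plus 0.24 uM Alexa 594-labeled, final) in 100 mM sodium acetate pH 7 was mixed with compound and 20 uM heparin and incubated 6 hr at 37 C.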
Tau fibril ThT – blocks human tau fibril formation measured by thioflavin T | P10636 | recombinant tau K18 P301L (four-repeat tau fragment), heparin-induced fibrillization, ThT fluorescence | Potency, µM (titrated, usually from 57.4 µM), hits mostly inhibitors | 270,000 tested, 2.1% active | AID 1460; further: nearly all actives have a fitted effect of over 55% in size
Target sequence (P10636 561-689 P618L limits assumed): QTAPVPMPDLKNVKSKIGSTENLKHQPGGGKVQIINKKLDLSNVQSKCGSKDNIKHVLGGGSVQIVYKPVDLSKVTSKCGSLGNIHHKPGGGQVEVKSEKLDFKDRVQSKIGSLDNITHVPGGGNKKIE
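K18 P301L tau (15 uM + 0.24 uM Alexa 594-tagged), heparin 20 uM, NaOAc pH 7, 6 h 37 C; ThT 30 uM, 1 h RT, ex 450/em 510 nm.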
USP1-UAF1 inh – USP1/UAF1 (human) deubiquitinase inhibition; O94782; recombinant USP1/UAF1, Ub-Rhodamine cleavage fluorescence; Potency, µM (top dose mostly 57.1 µM), usual class: inhibitors; 390,000 tested, 0.23% active; further: nearly all actives have a fitted effect of over 60% in size
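1 nM enzyme complex + cpd, 15 min RT; start with Ub-Rho 150nM final; kinetic fluorescence ex 480/em 540, 6 reads q60 s. Buffer 50mM HEPES pH 7.8, 0.5mM EDTA, 0.1 mg/ml BSA, 1mM TCEP, 0.01% Tween-20.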
Tau fibril FP – blocks human tau fibril formation measured by polarization; Potency, µM (titrated, usually from 57.7 µM), most hits filed as inhibitors; 280,000 tested, 0.39% active; K18 P301L tau heparin fibrillization, Alexa594 FP, 6 h; further: nearly all actives have a fitted effect of over 55% in size
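Read-out: fluorescence polarization of Alexa 594-labeled tau (0.24 uM), 555 nm excitation, 632 nm emission. Mixtures held 15 uM unlabeled K18 P301L, compound and 20 uM heparin, pH 7 acetate buffer, incubated 6 hr at 37 C.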
Numbers stand for hits; n = inactive; u = inconclusive; x = no result given; [ ] = dose if it differs, or a comment. Compounds with a hit are over-represented: about 2.3% of the library has one in this group of screens. Unless noted, the call rests on the fitted dose curve; in most records, active means well fitted curve in the direction sought with a large enough effect; inconclusive means small, poorly fitted or top-dose-only effect, or another doubt; inactive means no such curve, though single readings can be large; an effect the other way counts as inactive or inconclusive.

SMILES	FBPA coupling cs	Tau fluor cs	Tau fibril ThT	USP1-UAF1 inh	Tau fibril FP
Cc1ccc(-c2onc3ccc(C4(C)OCCO4)cc23)cc1	n	n	n	n	n
COc1ccc(NC(=O)CSc2nc(-c3ccc(OC)c(OC)c3)[nH]c2-c2ccc(C)cc2)cc1	x	4.47µM[quencher]	n	n	n
COc1cccc(C(=O)Nc2ccc3nc(N4CCC(C)CC4)cc(C)c3c2)c1	x	13µM[quencher]	u	n	n
O=C1NC(=S)/C(=C\c2ccc(-c3ccccc3Cl)o2)S1	n	u	7.9µM	n	u
CN(C)c1ccc(/C=C/C(=O)c2ccc3c(c2)OCCO3)cc1[N+](=O)[O-]	n	u	3.55µM	n	n
CCn1c2ccccc2c2cc(NC(=O)Cc3ccc(S(=O)(=O)N4CCOCC4)s3)ccc21	n	7.9µM[quencher]	u	n	n
Oc1ccc2ccccc2c1C=Nc1ccc(Cl)cn1	-46	n	n	n	n
CCC1CN(C(=O)C2CCN(S(=O)(=O)c3c(C)noc3/C=C/c3ccccc3F)CC2)c2cc(Cl)ccc2O1 (stereo not drawn)	x	n	n	n	u
Cc1ccc(NC(=O)C2=C(c3ccccc3)S(=O)(=O)CCS2(=O)=O)cc1	n	n	28µM	n	28µM
Cc1ccccc1C(=O)Nc1ccc2c(C#N)c3nc4ccccc4nc3n2c1	n	u	5µM	n	n
COc1cccc(NC(=O)C2CCN(S(=O)(=O)c3cccc4nonc34)CC2)c1	x	n	n	n	n
CC(=O)c1cccc(NC(=O)Cn2c(=O)c(CNc3ccc(C)cc3)cc3cc4c(cc32)OCCO4)c1	x	17.8µM[quencher]	n	u	u
CCn1c2ccc(Cl)cc2c2nc3ccccc3nc21	n	n	15.8µM	n	n
COCCNC(=O)c1c(-c2ccccc2)c(-c2ccccc2)nn(C)c1=O	x	n	n	n	n
COc1ccc2nc(NC(=O)c3nc(S(=O)(=O)Cc4ccccc4F)ncc3Cl)sc2c1	x	u	7.1µM	n	n
CCOc1cc(-c2nc3ccccc3s2)ccc1O	n	20µM[quencher]	u	n	n
O=C(CSc1ccc(-c2ccco2)nn1)N1CCCCC1	-47	n	u	n	n
CC1OC(Nc2ccc(N=Nc3ccccc3)cc2)C(O)C(O)C1O (stereo not drawn)	n	n	u	n	u
COc1cc(CNn2c(C)n[nH]c2=S)cc(Cl)c1OCC(=O)NC(C)(C)C	n	x	x	n	x
CC(Nc1cc(N2CCN(C(=O)C(C)(C)C)CC2)ccc1[N+](=O)[O-])c1ccccc1 (stereo not drawn)	n	n	u	n	n
CCOC(=O)c1c(S(=O)(=O)N2CCCC(C(=O)Nc3cccc(Cl)c3)C2)c(C)n(C)c1C (stereo not drawn)	x	n	n	n	n
Cc1ccc(NC2=C/C(=N/S(=O)(=O)c3cccs3)c3ccccc3C2=O)cc1C	n	n	n	n	n
CCc1ccc(NCc2cc3cc4c(cc3n(CC(=O)Nc3ccc(F)cc3)c2=O)OCCO4)cc1	x	u	n	u	n
COc1ccc(N2CCN(c3ccc(C(N)=O)cc3[N+](=O)[O-])CC2)cc1	n	u	4.5µM	n	n
Cc1ccc2c(c1)N(C(=O)CSc1nncn1C)C(C)(C)c1ssc(=S)c1-2	n	n	u	n	n
SMILES	FBPA coupling cs	Tau fluor cs	Tau fibril ThT	USP1-UAF1 inh	Tau fibril FP
Cc1cc(N2CCOCC2)nc2ccc(NC(=O)CCC(=O)N3CCC(C)CC3)cc12	-33	n	n	n	n
CCN1CC2=C(OC(N)=C(C#N)C2c2cccs2)/C(=C/c2cccs2)C1 (stereo not drawn)	n	n	16µM	u	n
Cc1ccc(O)c(N=Cc2cc(Cc3ccccc3)cc([N+](=O)[O-])c2O)c1	n	u	8.9µM	25µM	u
Cc1cccc(N/N=C/c2ccncc2)c1	n	x	x	n	x
O=C(/C=C/c1cccc(O)c1)c1ccc(N2CCOCC2)cc1	n	u	3.5µM	n	n
CCOc1ccccc1NC(=O)NCc1noc2ccc(C)cc12	x	u	n	n	n
CNC(=O)C1CCC(Cn2c(=O)c3sccc3n(Cc3ccc(F)cc3)c2=O)CC1 (stereo not drawn)	x	n	n	n	n
CN(C)c1nc(N)nc(/C(C#N)=C/C2CC3C=CC2C3)n1 (stereo not drawn)	-33	n	n	n	n
CCCCC(CCC(=O)O)(C(=O)OCC)c1csc(Nc2ccccc2)n1 (stereo not drawn)	n	n	n	n	n
CCSc1ncc(/C=N/Nc2ccc([N+](=O)[O-])cc2)n1C	n	u	0.89µM	n	n
COc1cccc(C2=C(C(C)=O)Sc3nncn3N2C(C)=O)c1	x	n	u	u	u
CCN(Cc1ccccc1)C(=O)CN1C(=O)COc2ccc(S(=O)(=O)N(CC)CC)cc21	x	n	n	n	n
O=C(O)c1ccc(-c2ccc3cc(C45CC6CC(CC(C6)C4)C5)c(O)cc3c2)cc1	n	x	x	x	x
CCOc1cc(C2C(C(=O)OC)=C(C)NC3=C2C(=O)c2ccccc23)ccc1OC (stereo not drawn)	x	u	u	n	n
CSC1=C(C#N)C(c2ccc(C(C)C)cc2)CC(=O)N1 (stereo not drawn)	n	n	n	n	n
COc1ccc(S(=O)(=O)/N=C2/NC(=O)/C(=C/c3ccco3)S2)cc1	n	n	u	n	u
O=c1cc(O)c2sc(Nc3ccc(F)c(Cl)c3)nc2[nH]1	n	u	28µM	u	u
CC(C)C(=O)N1CCN(c2ccc([N+](=O)[O-])c(NC(C)c3ccccc3)c2)CC1 (stereo not drawn)	n	n	16µM	n	n
COc1ccccc1-c1cc2nc(C)c(CCC(=O)NCCc3ccc(SC)cc3)c(C)n2n1	x	n	n	n	n
Cc1ccc(O)c(-c2n[nH]c3c2C(c2ccc(F)cc2)N(Cc2ccco2)C3=O)c1 (stereo not drawn)	x	14µM[quencher]	u	n	n
O=C(O)c1ccc(Cl)c2c1C1C=CCC1C(c1ccccn1)N2 (stereo not drawn)	n	14µM[quencher]	14µM	x	u
C(=N\N(Cc1ccccc1)c1ccccc1)/c1cccnc1	n	n	u	n	n
CCOC(=O)/C(=C\c1ccc(N2CCC(c3ccccc3)=N2)cc1)C(C)=O	x	x	x	28.2µM	x
Cc1cc(C)c(NC(=O)Cn2c(=O)n(Cc3ccc(C(=O)NCc4ccco4)cc3)c(=O)c3sccc32)c(C)c1	x	n	n	n	n
CCOc1ccc(NC(=O)Cn2cc(C(=O)c3ccc(C)c(C)c3)c(=O)c3cc4c(cc32)OCCO4)cc1	x	n	n	n	n
CC(=O)C1=C(c2ccc(Br)cc2)C(=O)c2ccccc2C1=O	-69.7	u	8.91µM	n	u
COc1ccc2[nH]cc(CCn3ccc(O)c(C/C=C/c4ccccc4)c3=O)c2c1	n	25µM[quencher]	u	n	u
CN(Cc1ccccc1)C(=O)C(=O)Nc1ccc2nc3n(c(=O)c2c1)CCCCC3	x	n	n	n	n
O=S(=O)(c1ccc(NC(=S)Nc2ccccc2)cc1)N1CCOCC1	n	n	n	n	n
COc1ccccc1/C=C/C=C1\Oc2c(ccc(O)c2CN2CCN(CCO)CC2)C1=O	n	u	u	32µM	n

Screens deposited in PubChem by National Center for Advancing Translational Sciences (NCATS).
